Potency and affinity values are given separately.
Columns and labels:
Klebsiella pneumoniae = conditions: Concentration 20 uM; ASSAY_TEST Inhibition of Bacterial Growth; detection method Absorption (OD600); MEDIA CAMHB; plate type 384well; NBS; CORNING #3640; time 18 hr
Candida albicans = conditions: 20 µM
Cryptococcus neoformans = conditions: Concentration 20 uM; ASSAY_TEST Inhibition of Fungal Growth; detection method Resazurin; Absorption (OD600-OD570); plate type 384well; NBS; CORNING #3640

Molecule CC(C)Cc1ccc(C(C)C(=O)O)cc1 (stereo unspecified) [IBUPROFEN] has an Inhibition (Klebsiella pneumoniae) of -1.68%, an Inhibition (Candida albicans) of 13.3% and an Inhibition (Cryptococcus neoformans) of -3.38%.
Work on COc1c2occc2cc2ccc(=O)oc12 [METHOXSALEN] yielded an Inhibition (Klebsiella pneumoniae) of 9.19%, an Inhibition (Candida albicans) of 5.22% and an Inhibition (Cryptococcus neoformans) of -0.09%.
CN(CCOc1ccc(NS(C)(=O)=O)cc1)CCc1ccc(NS(C)(=O)=O)cc1 [DOFETILIDE] was tested, and the Inhibition (Klebsiella pneumoniae) was 7.49%, the Inhibition (Candida albicans) was 2.12% and the Inhibition (Cryptococcus neoformans) was -1.31%.
With CCCCNC(=O)NS(=O)(=O)c1ccc(C)cc1 [TOLBUTAMIDE] the Inhibition (Klebsiella pneumoniae) was 16.6%, the Inhibition (Candida albicans) was 1.06% and the Inhibition (Cryptococcus neoformans) was 0.26%.
Molecule C[C@]12C[C@H](O)[C@H]3[C@@H](CCC4=CC(=O)CC[C@@]43C)[C@@H]1CC[C@@H]2C(=O)CO [CORTICOSTERONE] has an Inhibition (Klebsiella pneumoniae) of 17.2%, an Inhibition (Candida albicans) of 2.69% and an Inhibition (Cryptococcus neoformans) of -3.25%.
CC(C)(C)NC(=O)[C@@H]1C[C@@H]2CCCC[C@@H]2CN1C[C@@H](O)[C@H](Cc1ccccc1)NC(=O)[C@H](CC(N)=O)NC(=O)c1ccc2ccccc2n1.CS(=O)(=O)O [SAQUINAVIR MESYLATE] gave an Inhibition (Klebsiella pneumoniae) of 4.6%, an Inhibition (Candida albicans) of 4.21% and an Inhibition (Cryptococcus neoformans) of -6.99%.
For COc1cc([C@@H]2c3cc4c(cc3[C@@H](O[C@@H]3O[C@@H]5CO[C@@H](C)O[C@H]5[C@H](O)[C@H]3O)[C@H]3COC(=O)[C@H]23)OCO4)cc(OC)c1O [ETOPOSIDE], the Inhibition (Klebsiella pneumoniae) was 4.81%, the Inhibition (Candida albicans) was 0.59% and the Inhibition (Cryptococcus neoformans) was -6.14%.
With CCC(=O)O[C@]1(C(=O)SCF)[C@H](C)C[C@H]2[C@@H]3C[C@H](F)C4=CC(=O)C=C[C@]4(C)[C@@]3(F)[C@@H](O)C[C@@]21C [FLUTICASONE PROPIONATE] the Inhibition (Klebsiella pneumoniae) was 6.12%, the Inhibition (Candida albicans) was 10.1% and the Inhibition (Cryptococcus neoformans) was -1.8%.
CC(=O)OCC(=O)C12OC3(CCCC3)OC1CC1C3CCC4=CC(=O)C=CC4(C)C3(F)C(O)CC12C (stereo unspecified) was tested, and the Inhibition (Klebsiella pneumoniae) was 13.26%, the Inhibition (Candida albicans) was 3.39% and the Inhibition (Cryptococcus neoformans) was 1.74%.
For Cl.Clc1cccc(Cl)c1NC1=NCCN1 [CLONIDINE HYDROCHLORIDE], the Inhibition (Klebsiella pneumoniae) was 4.94%, the Inhibition (Candida albicans) was 3.3% and the Inhibition (Cryptococcus neoformans) was -10.31%.
Cl.O.c1cnc(N2CCN(Cc3ccc4c(c3)OCO4)CC2)nc1 was tested, and the Inhibition (Klebsiella pneumoniae) was 3.33%, the Inhibition (Candida albicans) was 3.11% and the Inhibition (Cryptococcus neoformans) was -7.46%.
Work on CC(c1cc2ccccc2s1)N(O)C(N)=O (stereo unspecified) [ZILEUTON] yielded an Inhibition (Klebsiella pneumoniae) of 4.07%, an Inhibition (Candida albicans) of 5.22% and an Inhibition (Cryptococcus neoformans) of 2.66%.
Molecule CC(=O)O.CNC(=N)NCCC[C@H](N)C(=O)O [TILARGININE ACETATE] has an Inhibition (Klebsiella pneumoniae) of -3.72%, an Inhibition (Candida albicans) of 2.96% and an Inhibition (Cryptococcus neoformans) of -3.5%.
CC1=Nc2ccc(Cl)cc2S(=O)(=O)N1 [DIAZOXIDE] gave an Inhibition (Klebsiella pneumoniae) of 19.87%, an Inhibition (Candida albicans) of 4.07% and an Inhibition (Cryptococcus neoformans) of -6.19%.
C[C@]12C=CC(=O)C=C1CC[C@@H]1[C@@H]2[C@@H](O)C[C@@]2(C)[C@H]1CC[C@]2(O)C(=O)COC(=O)CCC(=O)[O-].[Na+] [PREDNISOLONE SODIUM SUCCINATE] showed an Inhibition (Klebsiella pneumoniae) of 6.54%, an Inhibition (Candida albicans) of -0.07% and an Inhibition (Cryptococcus neoformans) of 1.35%.
With COC(=O)C1=C(C)NC(C)=C(C(=O)OCC(C)C)C1c1ccccc1[N+](=O)[O-] (stereo unspecified) [NISOLDIPINE] the Inhibition (Klebsiella pneumoniae) was 25.81%, the Inhibition (Candida albicans) was 6.12% and the Inhibition (Cryptococcus neoformans) was 42.23%.
With CCOC(=O)O[C@]1(C(=O)OCCl)CC[C@H]2[C@@H]3CCC4=CC(=O)C=C[C@]4(C)[C@H]3[C@@H](O)C[C@@]21C [LOTEPREDNOL ETABONATE] the Inhibition (Klebsiella pneumoniae) was 0.28%, the Inhibition (Candida albicans) was 4.45% and the Inhibition (Cryptococcus neoformans) was 0.62%.
O=C(O)c1cccnc1 [NIACIN] showed an Inhibition (Klebsiella pneumoniae) of 4.99%, an Inhibition (Candida albicans) of 2.72% and an Inhibition (Cryptococcus neoformans) of -3.83%.
OCCN(CCO)c1nc(N2CCCCC2)c2nc(N(CCO)CCO)nc(N3CCCCC3)c2n1 [DIPYRIDAMOLE] was tested, and the Inhibition (Klebsiella pneumoniae) was 2.81%, the Inhibition (Candida albicans) was 2.59% and the Inhibition (Cryptococcus neoformans) was 5.59%.
CN(CCOc1ccc(CC2SC(=O)NC2=O)cc1)c1ccccn1.O=C(O)/C=C\C(=O)O (stereo unspecified) [ROSIGLITAZONE MALEATE] gave an Inhibition (Klebsiella pneumoniae) of 9.63%, an Inhibition (Candida albicans) of 0.75% and an Inhibition (Cryptococcus neoformans) of -9.6%.
NS(=O)(=O)Cc1noc2ccccc12 [ZONISAMIDE] was tested, and the Inhibition (Klebsiella pneumoniae) was 12.91%, the Inhibition (Candida albicans) was 3.7% and the Inhibition (Cryptococcus neoformans) was -5.53%.
Work on CC(C)(C)NC(=O)[C@@H]1CN(Cc2cccnc2)CCN1C[C@@H](O)C[C@@H](Cc1ccccc1)C(=O)N[C@H]1c2ccccc2C[C@H]1O.O=S(=O)(O)O [INDINAVIR SULFATE] yielded an Inhibition (Klebsiella pneumoniae) of 0.54%, an Inhibition (Candida albicans) of 2.58% and an Inhibition (Cryptococcus neoformans) of -4.45%.
CCOC(=O)C1(CCCCCCOc2ccc(Cl)cc2)CO1 (stereo not drawn) [rac-ETOMOXIR] showed an Inhibition (Klebsiella pneumoniae) of 8.69%, an Inhibition (Candida albicans) of 1.76% and an Inhibition (Cryptococcus neoformans) of -1.88%.
In the case of CC(C)[C@H]1CC[C@H](C(=O)N[C@H](Cc2ccccc2)C(=O)O)CC1 [NATEGLINIDE], the Inhibition (Klebsiella pneumoniae) is reported as 12.08%, the Inhibition (Candida albicans) is reported as 4.05% and the Inhibition (Cryptococcus neoformans) is reported as -0.58%.
In the case of COc1ccccc1N1CCN(CC(O)COc2cccc3ccccc23)CC1 (stereo unspecified) [NAFTOPIDIL], the Inhibition (Klebsiella pneumoniae) is reported as -0.32%, the Inhibition (Candida albicans) is reported as 2.55% and the Inhibition (Cryptococcus neoformans) is reported as 1.21%.
Cc1onc(-c2ccccc2)c1-c1ccc(S(N)(=O)=O)cc1 [VALDECOXIB] showed an Inhibition (Klebsiella pneumoniae) of 13.38%, an Inhibition (Candida albicans) of 1.13% and an Inhibition (Cryptococcus neoformans) of 0.76%.
CC[C@H](C)C(=O)O[C@H]1CCC=C2C=C[C@H](C)[C@H](CC[C@@H]3C[C@@H](O)CC(=O)O3)[C@H]21 [MEVASTATIN] showed an Inhibition (Klebsiella pneumoniae) of 5.3%, an Inhibition (Candida albicans) of 24.7% and an Inhibition (Cryptococcus neoformans) of -2.39%.

Source: ChEMBL document CHEMBL4513141, “CO-ADD screening of NIH (USA) - Clinical Collection” (2021)
